# From PubChem
# KCC2 mod = modulators of human KCC2 chloride dependent transport; Q9H2X9; B-score of Tl+ flux slope (higher = more flux/activation; lower = inhibition) at 10 µM; AID 1456; KCC2 cells, thallium flux FluoZin-2 fluorescence; actives 2.2% (n = 190,000);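 active = thallium flux slope and its plate-corrected score both differing from the plate sample mean at a set confidence after two filtering rounds, in either direction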;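 note: slope of fluorescence scaled to starting intensity during 10 to 20 s after thallium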
# ROMK primary = human ROMK K+ channel modulation, primary screen; P48048; Tet-inducible ROMK, thallium flux fluorescence; actives lie on both sides; B-score at 10 µM; actives 2% (n = 130,000);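 active = signal ratio slope over the read window, or its plate-corrected B-score, at least 3 SD from the plate mean, either direction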;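 note: B-score of the F/F0 ratio slope over 7 to 12 s after thallium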
# Target sequence (P48048 whole entry, looked up): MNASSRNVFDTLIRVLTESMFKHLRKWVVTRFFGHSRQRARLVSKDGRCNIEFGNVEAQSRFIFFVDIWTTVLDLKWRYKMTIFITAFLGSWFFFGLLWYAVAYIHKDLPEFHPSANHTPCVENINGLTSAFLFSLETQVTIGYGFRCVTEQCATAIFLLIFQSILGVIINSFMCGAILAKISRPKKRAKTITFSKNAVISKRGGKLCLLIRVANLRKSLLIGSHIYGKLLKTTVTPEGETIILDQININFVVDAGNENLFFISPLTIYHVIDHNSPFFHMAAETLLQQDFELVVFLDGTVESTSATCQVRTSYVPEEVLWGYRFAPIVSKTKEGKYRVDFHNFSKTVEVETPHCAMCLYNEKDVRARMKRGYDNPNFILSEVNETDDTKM
# Lmaj promast = reduces viability of Leishmania major promastigotes; resazurin fluorescence viability; inhibition, % at 10 µM; actives 9% (n = 200,000); in the data active = inhibition above about 50%;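 note: promastigotes grown with compound for 44 hours at 28 °C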
# m-calpain inh = blocks pig calpain II enzyme activity | purified calpain II, fluorogenic peptide substrate, 30 min | inhibition, % at 16 µM | actives 0.37% (n = 220,000) | AID 1236;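 active = inhibition above about 50%, limit read from the data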
# WT yeast gro inh = growth inhibition of WT yeast, mitochondrial fusion screen | mitochondrial fusion phenotypic screen, WT strain | actives 2.1% (n = 190,000) | inhibition, % at 10 µM; in the data active = inhibition above about 58%; tested in S. cerevisiae
# KCC2 sec1 = confirmation of human KCC2 transport modulators; AID 1713; HEK293-KCC2, thallium flux, FluoZin2 fluorescence; active compounds read high; shares compounds with KCC2 mod; actives 15% (n = 3,700); normalised thallium flux (F/F0 slope) at 10 µM;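 active = thallium flux slope above the same plate's solvent-only control mean plus 3 SD; inconclusive = the two replicate wells disagree; inactive = no significant difference from solvent-only control wells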
# KCC2 bumet counter = thallium flux despite bumetanide block in KCC2 cells, secondary assay 3 | shares compounds with KCC2 mod | HEK293-KCC2 + bumetanide/ouabain, thallium flux FluoZin2; active compounds read high | normalized thallium flux at 10 µM | actives 49% (n = 3,700);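 active = thallium entry rate above the same plate's blocked-transporter control wells by more than 3 SD; inconclusive = the two repeat wells disagree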;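 note: raw slope of fluorescence over initial fluorescence between 10 and 20 s after thallium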
# KCC2 sec2 = KCC2 (human) modulation, second secondary assay; actives 23% (n = 3,700); normalized thallium flux at 10 µM; shares compounds with KCC2 mod; HEK293-KCC2, thallium flux FluoZin2 fluorescence; actives lie on both sides; F/F0 rise rate, 10–20 s post-thallium; AID 1715;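 active = thallium flux slope more than 3 SD above or below the plate's solvent-only control mean, mostly below; inconclusive = the two repeat wells disagreed; inactive = no significant shift from solvent-only controls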;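 note: raw slope with 0.1% DMSO as baseline and bumetanide as block control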
# HEK counter1 = counter-screen for KCC2 modulators: effect in parental HEK293 cells | shares compounds with KCC2 mod | thallium flux FluoZin2, ouabain; baseline-ratio fluorescence slope, 10–20 s after thallium | thallium flux rate (normalised fluorescence) at 10 µM | actives 46% (n = 3,700) | AID 1716;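 active = thallium flux rate significantly above the same plate's solvent-only control wells, beyond their mean plus 3 SD; inconclusive = the two replicate wells gave conflicting results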
# KCC2 retest ouab = confirmation of human KCC2 modulators with ouabain; shares compounds with KCC2 mod; HEK293-KCC2, thallium flux FluoZin2 fluorescence; bidirectional: low = inhibitor, high = activator; raw Tl+ flux slope (below DMSO = inhibition, above = activation) at 10 µM; actives 48% (n = 3,700); AID 1717;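 active = thallium flux slope beyond 3 SD from same-plate DMSO control mean in most replicates, usually higher, sometimes lower; inconclusive = repeat tests gave conflicting results; inactive = no significant difference from controls in most replicates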;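 note: slope of initial-normalized fluorescence between seconds 10 and 20 after thallium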
# HEK counter2 = parental HEK flux effect, counter-screen 2; shares compounds with KCC2 mod; HEK293 parental, thallium flux FluoZin-2 fluorescence slope; thallium flux slope at 10 µM; actives 33% (n = 3,700);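 active = thallium flux slope above the same plate's solvent-control mean plus 3 SD in both duplicate wells; inconclusive = duplicate wells that disagreed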;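 note: run without ouabain in cells lacking the KCC2 cotransporter; slope of fluorescence scaled to its starting value between 10 and 20 s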
# * marks the source's active call; other numbers are inactive results; ? = inconclusive; . = not tested or not shown; ! = not active in a repeat. Most compounds without a hit are left out; they make up all but 12% or so of the library.
SMILES,KCC2 mod,ROMK primary,Lmaj promast,m-calpain inh,WT yeast gro inh,KCC2 sec1,KCC2 bumet counter,KCC2 sec2,HEK counter1,KCC2 retest ouab,HEK counter2
O=C(O)c1ccc(Cl)c(S(=O)(=O)NCc2ccco2)c1,0.76,0.028,-6,14,19,.,.,.,.,.,.
COC(=O)N=Nc1c(O)n(Cc2ccccc2)c2ccccc12,0.37,-0.55,.,18,.,.,.,.,.,.,.
CC(C)N1C(=O)S/C(=C/c2ccccc2OCc2ccc(C(=O)O)cc2)C1=O,-4.7*,-1.6,-10,-11,38,0.0064,0.0047,0.024*,0.0064,0.014*,0.0088
COc1ccc(C2/C=C\CN(CC3CC3)CC(=O)N2Cc2ccc(F)cc2)cc1 (centres undefined),-3.4*,.,.,13,.,0.007,0.0063,0.031,0.0073,0.017*,0.011
CN(C)CCn1c(N)nc2ccccc21,0.31,.,.,7,.,.,.,.,.,.,.
Cc1ccc(S(=O)(=O)N2CCC(C(=O)NCCc3ccccc3)CC2)cc1,.,0.34,-2,-23,16,.,.,.,.,.,.
O=C(c1cccc(Cl)c1)C1CCCN(Cc2ccc(N3CCNC3=O)cc2)C1 (centres undefined),0.52,-0.33,11,21,14,.,.,.,.,.,.
Cn1c(=O)c2c(nc(CN3CCN(C(=O)c4ccco4)CC3)n2Cc2ccccc2)n(C)c1=O,1.2,0.45,-1,-12,14,.,.,.,.,.,.
Cc1[nH]c(=S)c(C#N)c2c1CCCC2,3.8*,0.9,1,-4,-1,0.0088,0.0086*,0.035,0.011*,0.021,0.011
S=c1[nH]nc(COc2ccccc2)n1/N=C/c1ccco1,-0.08,.,-5,-8,-6,.,.,.,.,.,.
CSc1ccccc1NC(=O)c1cnc2scc(C)n2c1=O,-3.9*,.,-4,13,14,0.0067,0.0046,0.027*,0.0062*,?,0.0094
COc1cc(/C=C2\SC(=O)NC2=O)ccc1Oc1ccc([N+](=O)[O-])cn1,-1.3,.,.,2,.,.,.,.,.,.,.
Cc1cc2cc3c(cc2nc1SCc1ccc(C(=O)O)cc1)OCCO3,-4.2*,.,-3,21,50,0.0076,0.098*,?,0.036*,0.035*,0.014*
CCn1nc(NC(=O)c2cccs2)c2cc3ccccc3nc21,-1.2,-0.97,29,-51,1,.,.,.,.,.,.
CC(C)(C)Nc1nc(OCC(F)(F)F)nc(OCC(F)(F)F)n1,-2.8*,.,-2,-17,6,0.0076,0.007,0.026,0.0067,0.015*,0.01
CC(C)OCCCNC(=O)c1cc2c(s1)CS(=O)(=O)C2,.,1.7,-5,-3,-11,0.0088,0.0053,0.031,0.0079,0.018,0.01
COc1cccc(-c2nc(NCCN3CCOCC3)c3ccccc3n2)c1O,-0.041,-0.84,35,-28,-18,0.01,0.0072,0.033,0.0078,0.021,?
COc1ccc(NC(=S)NCCCc2ccccc2)cc1,-4.8*,0.012,1,-5,18,0.015,?,0.023*,0.0067,0.015,0.0094
Cc1cc2oc(=O)cc(CN3CCOCC3)c2cc1C,6.9*,-0.26,-3,-13,0,0.0062,0.0053,0.026*,0.0076,0.018,0.011
CCOc1ccc(C(C(=O)NC2CCCC2)N(CCCO)C(=O)c2ccc(-c3ccccc3)[nH]2)cc1 (centres undefined),-5.7*,-0.63,5,-20,8,0.0087,0.0053,?,0.0038,0.017*,0.011
COc1ccc(S(=O)(=O)N2CCOCC2)cc1NC(=O)CN(C)Cc1c(F)cccc1Cl,-3.5,-0.37,19,-10,32,.,.,.,.,.,.
O=C(c1cccc(Oc2ccccc2)c1)N1CCN(c2ccccn2)CC1,-2.5,-0.76,-9,1,8,.,.,.,.,.,.
Cc1ccc(CCNC(=O)c2ccc(CS(=O)(=O)Cc3ccccc3F)o2)cc1,-6.8*,-1.5,75*,-16,-15,0.0064,?,?,0.0074,0.018,0.012
O=C(COc1ncnc2sccc12)N1CCN(S(=O)(=O)c2ccc(Cl)cc2)CC1,.,0.9,-3,27,12,.,.,.,.,.,.
Cc1ccc(OCC(=O)Nc2ccc(N3CCN(S(C)(=O)=O)CC3)cc2)cc1C,-0.45,-0.4,5,-22,0,.,.,.,.,.,.
SMILES,KCC2 mod,ROMK primary,Lmaj promast,m-calpain inh,WT yeast gro inh,KCC2 sec1,KCC2 bumet counter,KCC2 sec2,HEK counter1,KCC2 retest ouab,HEK counter2
Cc1noc(C)c1COc1ccc(CC(=O)NC2CCCCCC2)cc1,-0.045,-0.5,10,-105,-2,.,.,.,.,.,.
CN(CCc1ccccn1)C(=O)c1cccnc1Oc1ccccc1,0.49,0.61,.,-23,.,.,.,.,.,.,.
O=C1c2cccc3c([N+](=O)[O-])ccc(c23)C(=O)N1Cc1cccnc1,-5*,-2.7,100*,-465,64*,0.0041*,?,0.026*,0.0058*,0.014*,0.0084*
COc1cc(NC(=S)NC(=O)c2cccs2)ccc1NC(=O)C(C)C,5.1*,0.069,14,34,20,0.0099,0.024*,0.03,0.01*,?,0.011*
S=c1[nH]c2cc3ccccc3cc2[nH]1,3.3*!,0.077,.,19,.,0.017,0.0076*,?,0.0091*,0.016,?
CC(=O)c1sc(N2CCOCC2)nc1-c1ccccc1,-0.25,-0.77,-10,-1,-1,.,.,.,.,.,.
CCc1nc2ccccc2c(=O)n1NC(=O)c1c(O)c2cccc3c2n(c1=O)CCC3,-1.8,0.091,-10,-315,47,.,.,.,.,.,.
Cc1ccc(OCCCn2c(=O)sc3ccccc32)cc1,5.8*,.,-3,11,19,0.01,0.0059,0.034,0.0078,0.021,?
COc1ccc(OC)c(NC(=O)C2COc3ccccc3O2)c1 (centres undefined),-0.095,.,2,-32,17,.,.,.,.,.,.
O=C(O)Cc1sc(Nc2ccccc2)nc1-c1ccc(Cl)cc1,-6.7*,0.87,-3,10,8,0.0083,0.01*,0.033,0.0075,?,0.011
O=C(c1cccc(Cl)c1)N1CCC(c2nc3ccccc3[nH]2)CC1,0.47,0.13,4,3,-16,.,.,.,.,.,.
CCC(C)NC(=O)C(=O)NCc1ccccn1 (centres undefined),0.9,0.51,-1,20,-19,.,.,.,.,.,.
O=C(c1cc(COc2ccc(F)cc2Cl)on1)N1CCC(c2ccncc2)CC1,-6.3*,-1.3,12,-2,-3,0.008,0.0054,0.035,0.0036,0.014*,0.011
